# According to the supplement of paper PMC6411743:
# ± gives the standard deviation of the averaged measurements. The full data set covers some 6,200 targets. This sample favours those with the largest changes.
# Assays:
# Test in all cases: NP40-soluble protein abundance relative to vehicle (solubility fold change) (ratio); higher = more soluble protein in presence of AMP-PNP
# A0A024R216|Q9Y3E1 = A0A024R216|Q9Y3E1 (UniProt Q9Y3E1)
# How it was run: (§1)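 Values are fold changes against the detergent-processed vehicle, based on vsn-normalised intensities. Jurkat crude lysate was treated at eight concentrations from 0.1 to 10 mM (10 min at room temperature, then 3 min at 37 °C), solubilised with 0.8% NP40 and benzonase, ultracentrifuged and analysed by TMT-labelled LC-MS/MS over three independent experiments.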
# A0A024RAC6 = A0A024RAC6 (UniProt Q14241)
# How it was run: as §1
# [1] = target: A0A075B738|P16284|P16284-6 (UniProt P16284)
# How it was run: as §1
# A0A087WUL0|Q3LXA3 = target: T1, A0A087WUL0|Q3LXA3 (UniProt Q3LXA3)
# T1 sequence (whole entry): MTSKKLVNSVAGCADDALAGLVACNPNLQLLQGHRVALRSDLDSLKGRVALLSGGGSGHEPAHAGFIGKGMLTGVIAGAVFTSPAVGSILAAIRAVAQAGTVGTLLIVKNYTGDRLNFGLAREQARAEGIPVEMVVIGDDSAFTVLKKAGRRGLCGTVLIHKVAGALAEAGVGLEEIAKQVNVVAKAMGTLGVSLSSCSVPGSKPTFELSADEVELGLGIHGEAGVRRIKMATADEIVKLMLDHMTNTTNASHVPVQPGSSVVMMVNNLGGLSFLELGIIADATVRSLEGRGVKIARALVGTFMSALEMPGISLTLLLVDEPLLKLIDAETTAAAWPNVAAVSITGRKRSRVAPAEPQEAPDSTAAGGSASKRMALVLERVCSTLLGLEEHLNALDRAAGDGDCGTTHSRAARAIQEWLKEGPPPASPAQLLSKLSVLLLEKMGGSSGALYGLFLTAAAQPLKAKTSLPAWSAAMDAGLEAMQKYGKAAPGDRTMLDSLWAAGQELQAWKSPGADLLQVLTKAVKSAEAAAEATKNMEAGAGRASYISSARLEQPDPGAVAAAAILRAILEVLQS
# How it was run: as §1
# A0A087WUT6|O60841 = target: T2, A0A087WUT6|O60841 (UniProt O60841)
# T2 sequence (whole entry): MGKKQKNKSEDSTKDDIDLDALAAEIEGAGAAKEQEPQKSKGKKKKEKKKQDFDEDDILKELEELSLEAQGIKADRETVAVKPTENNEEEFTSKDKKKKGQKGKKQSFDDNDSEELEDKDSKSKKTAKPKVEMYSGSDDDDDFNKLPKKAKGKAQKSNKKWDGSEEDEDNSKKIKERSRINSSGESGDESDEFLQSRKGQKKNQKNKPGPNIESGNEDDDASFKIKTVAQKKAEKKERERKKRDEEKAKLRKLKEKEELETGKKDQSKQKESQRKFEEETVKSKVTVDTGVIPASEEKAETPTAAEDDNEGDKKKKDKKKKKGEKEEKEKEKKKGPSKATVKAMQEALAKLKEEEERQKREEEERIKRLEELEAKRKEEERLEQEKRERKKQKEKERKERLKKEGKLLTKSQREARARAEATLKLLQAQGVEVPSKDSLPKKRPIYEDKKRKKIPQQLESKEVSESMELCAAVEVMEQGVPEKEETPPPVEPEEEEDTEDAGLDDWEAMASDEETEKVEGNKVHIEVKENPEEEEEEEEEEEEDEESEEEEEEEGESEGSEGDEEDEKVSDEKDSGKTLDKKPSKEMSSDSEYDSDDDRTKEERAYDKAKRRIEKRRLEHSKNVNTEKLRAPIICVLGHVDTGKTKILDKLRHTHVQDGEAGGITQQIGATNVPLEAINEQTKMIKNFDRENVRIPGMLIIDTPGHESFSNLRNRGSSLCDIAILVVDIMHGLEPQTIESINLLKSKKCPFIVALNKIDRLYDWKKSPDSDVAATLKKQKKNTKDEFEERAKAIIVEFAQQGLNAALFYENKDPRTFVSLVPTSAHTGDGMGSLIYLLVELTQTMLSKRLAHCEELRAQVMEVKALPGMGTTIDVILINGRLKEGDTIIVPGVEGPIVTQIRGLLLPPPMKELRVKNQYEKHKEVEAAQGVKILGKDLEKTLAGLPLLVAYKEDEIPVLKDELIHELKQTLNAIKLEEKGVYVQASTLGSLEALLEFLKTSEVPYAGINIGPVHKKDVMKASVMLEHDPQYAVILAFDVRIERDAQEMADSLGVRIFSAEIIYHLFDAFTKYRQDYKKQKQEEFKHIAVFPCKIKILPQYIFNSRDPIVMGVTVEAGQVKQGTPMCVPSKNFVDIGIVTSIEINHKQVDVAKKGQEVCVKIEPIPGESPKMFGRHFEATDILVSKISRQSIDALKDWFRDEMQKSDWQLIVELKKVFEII
# How it was run: as §1
# A0A024R216|Q9Y3E1, sequence (Q9Y3E1 whole entry, one chain of several): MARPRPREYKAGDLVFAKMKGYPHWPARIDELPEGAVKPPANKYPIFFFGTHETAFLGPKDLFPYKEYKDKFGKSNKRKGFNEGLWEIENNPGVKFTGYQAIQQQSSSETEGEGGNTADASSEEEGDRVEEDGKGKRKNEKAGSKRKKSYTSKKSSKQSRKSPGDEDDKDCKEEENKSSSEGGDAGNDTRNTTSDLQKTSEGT
# A0A024RAC6, sequence (Q14241 whole entry): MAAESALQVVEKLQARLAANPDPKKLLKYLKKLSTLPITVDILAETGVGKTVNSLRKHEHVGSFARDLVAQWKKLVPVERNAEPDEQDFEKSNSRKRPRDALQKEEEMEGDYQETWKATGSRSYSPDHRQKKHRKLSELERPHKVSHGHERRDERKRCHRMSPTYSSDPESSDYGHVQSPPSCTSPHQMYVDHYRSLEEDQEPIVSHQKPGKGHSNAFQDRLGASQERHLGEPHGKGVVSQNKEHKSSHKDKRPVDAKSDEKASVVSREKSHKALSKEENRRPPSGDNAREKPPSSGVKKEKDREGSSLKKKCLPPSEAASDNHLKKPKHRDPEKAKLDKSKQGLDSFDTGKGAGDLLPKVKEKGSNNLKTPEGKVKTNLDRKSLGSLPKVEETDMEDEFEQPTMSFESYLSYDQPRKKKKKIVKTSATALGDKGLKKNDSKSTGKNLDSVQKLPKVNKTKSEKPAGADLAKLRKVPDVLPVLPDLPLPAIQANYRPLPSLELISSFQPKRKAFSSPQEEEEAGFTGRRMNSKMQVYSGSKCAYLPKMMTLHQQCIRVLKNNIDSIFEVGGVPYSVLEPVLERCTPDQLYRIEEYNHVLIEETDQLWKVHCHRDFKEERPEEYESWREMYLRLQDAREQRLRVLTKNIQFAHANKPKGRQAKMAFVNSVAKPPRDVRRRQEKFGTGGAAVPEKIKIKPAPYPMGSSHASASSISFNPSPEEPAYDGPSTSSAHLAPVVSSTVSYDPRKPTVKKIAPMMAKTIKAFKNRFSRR
smiles,measurement,setting,value
Nc1ncnc2c1ncn2[C@@H]1O[C@H](COP(=O)(O)OP(=O)(O)NP(=O)(O)O)[C@@H](O)[C@H]1O [adenylyl imidodiphosphate],NP40-soluble protein abundance,A0A024R216|Q9Y3E1; concentration: 1mM,1 ± 0.031
same,NP40-soluble protein abundance,A0A024R216|Q9Y3E1; concentration: 2mM,1.1 ± 0.17
same,NP40-soluble protein abundance,A0A024R216|Q9Y3E1; concentration: 4mM,1.05 ± 0.074
same,NP40-soluble protein abundance,A0A024R216|Q9Y3E1; concentration: 6mM,1.16 ± 0.074
same,NP40-soluble protein abundance,A0A024R216|Q9Y3E1; concentration: 8mM,1.11 ± 0.06
same,NP40-soluble protein abundance,A0A024R216|Q9Y3E1; concentration: 10mM,1.17 ± 0.14
same,NP40-soluble protein abundance,A0A024RAC6; concentration: 1mM,1.05 ± 0.014
same,NP40-soluble protein abundance,A0A024RAC6; concentration: 2mM,1.13 ± 0.076
same,NP40-soluble protein abundance,A0A024RAC6; concentration: 4mM,1.06 ± 0.029
same,NP40-soluble protein abundance,A0A024RAC6; concentration: 6mM,1.08 ± 0.044
same,NP40-soluble protein abundance,A0A024RAC6; concentration: 8mM,1.06 ± 0.022
same,NP40-soluble protein abundance,A0A024RAC6; concentration: 10mM,1.09 ± 0.019
same,NP40-soluble protein abundance,[1]; concentration: 1mM,1.02 ± 0.027
same,NP40-soluble protein abundance,[1]; concentration: 2mM,1.08 ± 0.095
same,NP40-soluble protein abundance,[1]; concentration: 4mM,1.01 ± 0.033
same,NP40-soluble protein abundance,[1]; concentration: 6mM,0.995 ± 0.011
same,NP40-soluble protein abundance,[1]; concentration: 8mM,0.98 ± 0.013
same,NP40-soluble protein abundance,[1]; concentration: 10mM,0.994 ± 0.032
same,NP40-soluble protein abundance,A0A087WUL0|Q3LXA3; concentration: 1mM,1.02 ± 0.024
same,NP40-soluble protein abundance,A0A087WUL0|Q3LXA3; concentration: 2mM,1.05 ± 0.05
same,NP40-soluble protein abundance,A0A087WUL0|Q3LXA3; concentration: 4mM,1.03 ± 0.054
same,NP40-soluble protein abundance,A0A087WUL0|Q3LXA3; concentration: 6mM,0.997 ± 0.01
same,NP40-soluble protein abundance,A0A087WUL0|Q3LXA3; concentration: 8mM,0.963 ± 0.027
same,NP40-soluble protein abundance,A0A087WUL0|Q3LXA3; concentration: 10mM,1.02 ± 0.036
same,NP40-soluble protein abundance,A0A087WUT6|O60841; concentration: 1mM,1.05 ± 0.012
same,NP40-soluble protein abundance,A0A087WUT6|O60841; concentration: 2mM,1.02 ± 0.018
same,NP40-soluble protein abundance,A0A087WUT6|O60841; concentration: 4mM,1.02 ± 0.017
